Rows were chosen to be rich in hits. Some 3.4% of all compounds tested hit in one or more screens of this group.
TEAD-YAP inh: TEAD-YAP interaction inhibition, primary screen, TEAD-YAP interaction inhibitor project, luminescence, HEK-TIYL cells; TEAD-Gal4/YAP UAS-luciferase luminescence; 640,000 compounds, 1.4% hits; inhibition, % at 9.12 µM; in the data active = inhibition above about 32%
MITF primary: MITF inhibitors, primary screen, biochemical, AlphaScreen, human | Microphthalmia-associated transcription factor (Homo sapiens), O75030 | AlphaScreen MITF homodimerization, bead proximity signal | inhibition, % at 2.6 µM | 650,000 compounds, 0.91% hits | AID 1259374, 2018; in the data active = inhibition above about 50%
FBW7 activator: FBW7 E3 ligase activators, primary screen, biochemical, AlphaScreen, human | normalized activity (activation), % at 26.1 µM | F-box/WD repeat-containing protein 7 (Homo sapiens), Q969H0 | AlphaScreen FBW7–phospho-cyclin E peptide binding, activator screen | 650,000 compounds, 0.13% hits; in the data active = normalized activity above about 1.9%;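 also: purified mutant Fbw7 with reduced substrate affinity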
GPR151 activ: activators of human GPR151, primary screen, cell-based, PathHunter beta-arrestin, luminescence; G-protein coupled receptor 151 (Homo sapiens), Q8TDV0; PathHunter beta-arrestin GPR151 cells; activation, % at 11.2 µM; 650,000 compounds, 1% hits; in the data active = activation above about 4.9%
GPR151 conf act: GPR151 activators, triplicate retest, confirmation, cell-based, PathHunter beta-arrestin, luminescence. shares compounds with GPR151 activ. GPR151 PathHunter beta-arrestin cells, 90 min; % of EA-reagent control over plate median. activation, % at 11.2 µM. 6,700 tested, under 10 active. AID 1508609, 2020;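 active = mean percent activation across replicates above the confirmation screen cutoff of 4.91%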
GPR119 counter: GPR119 activators in beta-arrestin cells, counter-screen for GPR151 activator project, cell-based, PathHunter beta-arrestin, luminescence, triplicate; shares compounds with GPR151 activ; 90 min; 0 = compound-well median, 100 = enzyme-acceptor control; activation, % at 11.2 µM; 6,700 compounds, 0.3% hits;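 active = mean percent activation in the counterscreen above 29.09%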;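 also: counterscreen on off-target GPR119 to flag nonselective hits from the GPR151 activator screen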
Target sequence (Q8TDV5 whole entry, looked up): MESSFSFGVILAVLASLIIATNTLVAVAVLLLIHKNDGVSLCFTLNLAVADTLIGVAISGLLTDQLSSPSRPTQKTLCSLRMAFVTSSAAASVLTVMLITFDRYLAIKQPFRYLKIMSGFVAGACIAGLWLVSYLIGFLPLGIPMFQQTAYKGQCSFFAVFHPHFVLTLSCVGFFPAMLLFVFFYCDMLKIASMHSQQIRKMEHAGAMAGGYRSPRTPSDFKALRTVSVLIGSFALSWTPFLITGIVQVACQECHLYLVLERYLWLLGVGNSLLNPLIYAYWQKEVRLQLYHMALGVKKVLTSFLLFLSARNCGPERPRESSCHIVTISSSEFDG
Large screens that a line does not name were inactive (follow-up assays come after a bar, where shown).

COc1ccc(-c2noc(CC(=O)Nc3cccc(C)n3)n2)cc1	GPR151 activ 5.5 | GPR151 conf act inactive | GPR119 counter inactive
Nn1c(SCc2csc(-c3ccccc3)n2)nnc1C1COc2ccccc2O1 (configuration not stated)	none
Cc1ccc(NC(=S)N2CCN(c3ccccn3)CC2)c(C)c1	none
CC(C)C1=NOC(C(=O)N2CCC(CO)(Cc3cccc(C(F)(F)F)c3)CC2)C1 (configuration not stated)	GPR151 activ 5.2 | GPR151 conf act inactive | GPR119 counter inactive
CCc1ccccc1NC(=O)CCCC(=O)OCC(=O)c1ccc([N+](=O)[O-])cc1	GPR151 activ 5.5 | GPR151 conf act inactive | GPR119 counter inactive
CCC(C)c1ccccc1NC(=S)NC(C)=O (configuration not stated)	GPR151 activ 31 | GPR151 conf act inactive | GPR119 counter inactive
C/C(=N\Nc1ccc([N+](=O)[O-])cc1[N+](=O)[O-])c1cc2cc([N+](=O)[O-])ccc2oc1=O	none
CC(C)N(CCNc1nc(NCCN2CCOCC2)nc2c1ncn2Cc1ccc(C(F)(F)F)cc1)C(C)C	GPR151 activ 6.4 | GPR151 conf act inactive | GPR119 counter inactive
O=C(O)c1ccc(-c2cnc3ccc(NC4CCC(O)CC4)nn23)cc1 (configuration not stated)	none
CCCOc1cc2oc(=O)cc(C)c2cc1Cl	GPR151 activ 5.4 | GPR151 conf act inactive | GPR119 counter inactive
CS(=O)(=O)c1cnc(-c2ccncc2)nc1-c1ccc(C(F)(F)F)cc1	none
COc1ccc(Nc2nc(N3CCN(C)CC3)c3ccccc3n2)cc1	GPR151 activ 9.5 | GPR151 conf act inactive | GPR119 counter inactive
CC(Oc1ccc2c(c1)OCO2)C(=O)NNC(=O)Nc1cccc(C(F)(F)F)c1 (configuration not stated)	none
Cc1ccnc(NS(=O)(=O)c2ccc3ccccc3c2)c1	none
COc1cccc(-c2nc3cc(F)ccc3cc2CN[C@H]2CCCCNC2=O)c1	none
Cc1cccc(N2C(=O)NC(=O)/C(=C\c3ccc(N(C)C)c([N+](=O)[O-])c3)C2=O)c1	GPR151 activ 5.6 | GPR151 conf act inactive | GPR119 counter inactive
Cc1nc2ccc(-c3ccc4nc(C)n(N)c(=O)c4c3)cc2c(=O)n1N	none
O=C(Cc1ccc(N2CCC(NCCn3ccnc3)CC2)cc1)NCCc1cccc(F)c1	GPR151 activ 6.0 | GPR151 conf act inactive | GPR119 counter inactive
O=C(Nc1ccc(I)cc1)C(c1ccccc1)c1ccccc1	none
COC(=O)c1ccc(Oc2coc3cc(OC(=O)c4cccc(OC)c4)ccc3c2=O)cc1	none
CCOc1ccc(NC(=O)Cn2cc(OC)c(=O)cc2CSc2ccccc2)cc1	none
CC(C)CC(NS(=O)(=O)c1ccc2c(c1)oc(=O)n2C)C(=O)N1CC(C)CC(C)C1 (configuration not stated)	none
C/C=C(\C)CN1CCc2nnc(CNC(=O)CCc3cccnc3)n2CC1	GPR151 activ 15 | GPR151 conf act inactive | GPR119 counter inactive
COC(=O)c1ccccc1NC(=O)CN(c1cc(OC)ccc1OC)S(C)(=O)=O	GPR151 activ 5.6 | GPR151 conf act inactive | GPR119 counter inactive
O=C1c2c(O)cc(O)cc2O[C@H](c2ccc(O)c(O)c2)[C@@H]1O	none
O=C(O)CCN1C(=O)/C(=C\c2cccc(O)c2)SC1=S	none
Cc1cccc(NC(=O)c2sc3nc(C)nc(N4CCOCC4)c3c2C)c1	none
O=[N+]([O-])c1cccc(/C=C/c2ccc3cccc(O)c3n2)c1	none
NS(=O)(=O)c1ccc(NC(=O)CSc2ccc([N+](=O)[O-])cn2)cc1	GPR151 activ 7.9 | GPR151 conf act inactive | GPR119 counter inactive
Clc1ncnc2c1oc1ccccc12	GPR151 activ 9.1 | GPR151 conf act inactive | GPR119 counter inactive
C/C(=N\NC(=O)COc1ccccc1[N+](=O)[O-])c1ccc(Cl)cc1	GPR151 activ 7.1 | GPR151 conf act inactive | GPR119 counter inactive

Screening results (PubChem BioAssay)
